In the library only some 1.4% were active in any assay of this set; here they are far more common.
LEDGF integ inh: blockers of LEDGF/p75-dependent integrase strand transfer – biochemical, TR-FRET, high throughput, primary screen; HIV-1 integrase (with human LEDGF/p75); TR-FRET IN-LEDGF/p75 DNA integration, Eu/Cy5; inhibition, % at 3.7 µM; 370,000 tested, 0.64% active;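 active means inhibition above the screen-wide mean plus 3 SD, cut at about 13% in these data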;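 further: signal is the Cy5 over europium emission ratio at 671 and 618 nm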
MBD2 inh: inhibitors of MBD2 binding to methylated DNA, primary screen, biochemical, TR-FRET, DNA-binding domain, human; MBD2 binding to methylated oligonucleotide; inhibition, % at 4.4 µM; 370,000 tested, 0.31% active; AID 686964, 2013; in the data active means inhibition above about 13%
Target sequence (Q9UBB5 whole entry, looked up, the tested form may be a part): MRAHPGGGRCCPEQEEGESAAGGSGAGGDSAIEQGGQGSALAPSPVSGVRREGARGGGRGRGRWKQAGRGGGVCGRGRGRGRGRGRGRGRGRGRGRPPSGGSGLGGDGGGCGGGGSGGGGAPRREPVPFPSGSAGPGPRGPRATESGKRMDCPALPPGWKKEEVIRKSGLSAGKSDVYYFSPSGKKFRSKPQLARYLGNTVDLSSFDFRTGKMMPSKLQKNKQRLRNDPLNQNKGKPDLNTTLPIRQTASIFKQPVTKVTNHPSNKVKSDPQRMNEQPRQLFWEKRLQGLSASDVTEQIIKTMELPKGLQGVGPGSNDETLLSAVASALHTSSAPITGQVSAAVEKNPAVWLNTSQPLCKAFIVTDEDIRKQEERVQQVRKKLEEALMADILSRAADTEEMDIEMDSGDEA
UHRF1 MBD2 ctr: UHRF1 methylated DNA binding inhibitors, primary screen, counter-screen for MBD2 inhibitor project, biochemical, TR-FRET, human UHRF1, single concentration | E3 ubiquitin-protein ligase UHRF1 (Homo sapiens), Q96T88 | UHRF1 binding to methylated oligo | AID 687016, 2013 | 370,000 tested, 0.75% active | inhibition, % at 4.4 µM; in the data active means inhibition above about 21%;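 further: UHRF1 SRA domain binding a hemimethylated CpG hairpin DNA probe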
CASP6 VEID inh: human caspase-6 inhibitors, primary screen, biochemical, VEID-R110 fluorescence, single point, set 2. AID 686996, 2013. purified caspase-6, Z-VEID-R110 cleavage fluorescence. 350,000 tested, 0.53% active. inhibition, % at 12.5 µM. P55212;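 active means mean inhibition across replicates at least about 35%, with every replicate also reaching that limit, limit read from the data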
Target sequence (P55212 24-179 limits assumed): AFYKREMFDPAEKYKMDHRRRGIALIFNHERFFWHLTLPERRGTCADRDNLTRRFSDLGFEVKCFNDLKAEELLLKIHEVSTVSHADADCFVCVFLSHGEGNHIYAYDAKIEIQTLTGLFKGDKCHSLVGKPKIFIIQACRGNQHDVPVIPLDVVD
Target sequence (P55212 194-293 limits assumed): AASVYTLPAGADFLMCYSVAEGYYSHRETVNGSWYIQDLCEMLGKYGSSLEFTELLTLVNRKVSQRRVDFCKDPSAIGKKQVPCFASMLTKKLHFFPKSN
IN multimer up: HIV-1 IN multimer formation enhancers, counter-screen for LEDGF/p75 integration inhibitor project, biochemical, TR-FRET | TR-FRET HIV-1 integrase multimerization | 2,000 tested, 17% active | activation, % at 7.7 µM | AID 1053131, 2014 | shares compounds with LEDGF integ inh; in the data active means activation above about 8.9%
TR-FRET interf: TR-FRET optical interference artefacts, confirmation, artefact control for LEDGF/p75-dependent integration inhibitor project, biochemical, HIV-1 IN multimerization | shares compounds with LEDGF integ inh | TR-FRET optical interference counterscreen | inhibition, % at 7.7 µM | 2,000 tested, under 10 active | AID 1053135, 2014;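 active means inhibition above the mean over all tested compounds plus 3 SD, which no compound reached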
IN-LEDGF confirm: inhibitors of HIV-1 IN-LEDGF/p75 DNA integration, confirmation, biochemical, TR-FRET; shares compounds with LEDGF integ inh; TR-FRET LEDGF/p75-dependent HIV-1 integration; inhibition, % at 3.7 µM; 2,000 tested, 36% active; AID 1053136, 2014; in the data active means inhibition above about 14%
Of the large screens only hits and unclear results are named; the others gave an inactive call (follow-up assays come after a bar, where shown).

CC1CCN(C(=O)COC(=O)c2ccc(Br)o2)CC1	LEDGF integ inh 22 | IN multimer up inactive | TR-FRET interf inactive | IN-LEDGF confirm inactive
Nc1c(C(=O)N/N=C/c2cccnc2)oc2nc(-c3ccccc3)cc(-c3ccco3)c12	none
O=C(N(c1ccccn1)c1ccccn1)C12CC3CC(CC(C3)C1)C2	none
CC1=NN(c2ccccc2)C(=O)/C1=C\c1cn(-c2ccccc2)nc1C	none
COc1ccc(O)c(C(c2c(C)[nH][nH]c2=O)c2c(C)[nH][nH]c2=O)c1	LEDGF integ inh 22, CASP6 VEID inh 72 | IN multimer up inactive | TR-FRET interf inactive | IN-LEDGF confirm inactive
CCc1nnc(N/N=C/c2cc(Br)c(O)cc2O)n1N	LEDGF integ inh 50 | IN multimer up 11 | TR-FRET interf inactive | IN-LEDGF confirm inactive
COc1ccc(NC(=O)N(C)C[C@@H]2Oc3ccc(NC(=O)CCN4CCOCC4)cc3CC(=O)N([C@H](C)CO)C[C@@H]2C)cc1	none (no result: LEDGF integ inh, MBD2 inh, UHRF1 MBD2 ctr)
CC(C)N1C(=O)S/C(=C\c2ccc(-c3ccc(Cl)c(C(=O)O)c3)o2)C1=O	LEDGF integ inh 37, UHRF1 MBD2 ctr 37 | IN multimer up inactive | TR-FRET interf inactive | IN-LEDGF confirm inactive
O=C(/C=C/c1ccc(Cl)c(Cl)c1)NC1=NCCS1	LEDGF integ inh 28 | IN multimer up inactive | TR-FRET interf inactive | IN-LEDGF confirm inactive
Cc1ccc(N2C(=O)[C@@H]3[C@H](C2=O)C2c4ccccc4C=CN2[C@@H]3C(=O)c2ccco2)cc1 (some centres not stated)	LEDGF integ inh 13 (no result: CASP6 VEID inh) | IN multimer up inactive | TR-FRET interf inactive | IN-LEDGF confirm 25
O=C(O)CCCCC1SCC2NC(=O)NC21 (configuration not stated)	LEDGF integ inh 70 | IN multimer up inactive | TR-FRET interf inactive | IN-LEDGF confirm 63
O=C(C[C@H]1CC[C@@H](NC(=O)Nc2ccc(C(F)(F)F)cc2)[C@H](CO)O1)NCCN1CCCC1	none (no result: LEDGF integ inh, MBD2 inh, UHRF1 MBD2 ctr)
O=C(/C=C/c1ccco1)Oc1cccc2cccnc12	LEDGF integ inh 14 | IN multimer up inactive | TR-FRET interf inactive | IN-LEDGF confirm inactive
NNC(=O)c1oc2nc(-c3ccco3)cc(-c3ccco3)c2c1N	LEDGF integ inh 64 | IN multimer up 11 | TR-FRET interf inactive | IN-LEDGF confirm inactive
Cc1ccccc1-c1cc2nc(NCc3cccnc3)n(C)c(=O)c2s1	LEDGF integ inh 91 | IN multimer up inactive | TR-FRET interf inactive | IN-LEDGF confirm inactive
Cc1ccc(/C=C/C(=O)Nc2cccc3cccnc23)o1	LEDGF integ inh 14 (no result: CASP6 VEID inh) | IN multimer up inactive | TR-FRET interf inactive | IN-LEDGF confirm inactive
C[C@@H]1CN([C@H](C)CO)S(=O)(=O)c2ccc(-c3ccc(F)cc3)cc2O[C@@H]1CN(C)C(=O)c1ccccc1F	none (no result: LEDGF integ inh, MBD2 inh, UHRF1 MBD2 ctr)
O=C(NC[C@@H]1N[C@@H](CO)[C@H]1c1ccc(C2=CCCCC2)cc1)c1ccc(F)cc1	none (no result: LEDGF integ inh, MBD2 inh, UHRF1 MBD2 ctr)
COc1cccc(=O)c2c(C)n(-c3ccc(C(=O)O)cc3)c(C)c12	LEDGF integ inh 17 | IN multimer up inactive | TR-FRET interf inactive | IN-LEDGF confirm 23
O=C(C[C@H]1CC[C@@H]2[C@H](COC[C@@H](O)CN2S(=O)(=O)c2ccc(Cl)cc2)O1)NCc1ccncn1	none (no result: LEDGF integ inh, MBD2 inh, UHRF1 MBD2 ctr)
COc1ccc(CN(C)C[C@@H]2OCCCC[C@H](C)Oc3ccc(NC(=O)C4CCCCC4)cc3C(=O)N([C@H](C)CO)C[C@@H]2C)cc1	none (no result: LEDGF integ inh, MBD2 inh, UHRF1 MBD2 ctr)
COCCCN1C(=O)C(=O)/C(=C(/O)c2ccccc2)C1c1ccc2c(c1)OCO2 (configuration not stated)	LEDGF integ inh 30 (no result: CASP6 VEID inh) | IN multimer up inactive | TR-FRET interf inactive | IN-LEDGF confirm inactive
C[C@@H]1CN([C@H](C)CO)C(=O)c2cc(NC(=O)CCC(F)(F)F)ccc2O[C@@H](C)CCCCO[C@@H]1CN(C)S(C)(=O)=O	none (no result: LEDGF integ inh, MBD2 inh, UHRF1 MBD2 ctr)
CCCC(=O)Nc1ccc2oc(=O)ccc2c1	LEDGF integ inh 35 | IN multimer up inactive | TR-FRET interf inactive | IN-LEDGF confirm inactive
CC1CCC(NC(=O)C2CCC(CNS(=O)(=O)c3ccccc3)CC2)CC1 (configuration not stated)	none
COc1ccc(CN(C)C[C@H]2OCCCC[C@@H](C)Oc3ccc(NS(=O)(=O)c4ccc(Cl)cc4)cc3C(=O)N([C@H](C)CO)C[C@H]2C)cc1	none (no result: LEDGF integ inh, MBD2 inh, UHRF1 MBD2 ctr)
O=C(/C=C/c1ccco1)Nc1ccc(S(=O)(=O)N2CCOCC2)cc1	none
COP(=O)(OC)C(=NNS(=O)(=O)c1ccc(C)cc1)c1ccccc1	LEDGF integ inh 27 | IN multimer up inactive | TR-FRET interf inactive | IN-LEDGF confirm inactive
COCCNS(=O)(=O)c1cc(-c2nn(C)c(=O)c3ccccc23)ccc1C	none (no result: CASP6 VEID inh)
C[C@@H]1CN([C@@H](C)CO)S(=O)(=O)c2ccc(C#C[C@@H](C)O)cc2O[C@@H]1CN(C)C(=O)c1ccccc1	none (no result: LEDGF integ inh, MBD2 inh, UHRF1 MBD2 ctr)
COc1ccc(CNC(=O)CN(CCC(C)C)S(=O)(=O)c2ccc3c(c2)OCCO3)cc1	LEDGF integ inh 23 | IN multimer up inactive | TR-FRET interf inactive | IN-LEDGF confirm inactive
Nc1ccc2cc3ccc(N)cc3nc2c1	LEDGF integ inh 44 (no result: CASP6 VEID inh) | IN multimer up 33 | TR-FRET interf inactive | IN-LEDGF confirm 74
Nc1c(C(=O)N/N=C/c2cccnc2)oc2nc(-c3ccco3)cc(-c3ccco3)c12	LEDGF integ inh 53, CASP6 VEID inh 89 | IN multimer up 40 | TR-FRET interf inactive | IN-LEDGF confirm 91
C[C@@H]1CN([C@@H](C)CO)C(=O)c2cccc(NC(=O)Nc3ccc(C(F)(F)F)cc3)c2O[C@H]1CN(C)C(=O)Nc1ccccc1	none (no result: LEDGF integ inh, MBD2 inh, UHRF1 MBD2 ctr)
COc1cc(O)c(C(C)=O)c(CC(=O)O)c1	LEDGF integ inh 31, UHRF1 MBD2 ctr 28 | IN multimer up 33 | TR-FRET interf inactive | IN-LEDGF confirm 59
CO/N=C(\C(=O)N[C@@H]1C(=O)N2C(C(=O)O)=C(COC(N)=O)CS[C@H]12)c1ccco1	LEDGF integ inh 14, UHRF1 MBD2 ctr 25 | IN multimer up inactive | TR-FRET interf inactive | IN-LEDGF confirm 16
CC(=O)NNC(=O)c1sc(=S)n(C)c1C	LEDGF integ inh 22 | IN multimer up inactive | TR-FRET interf inactive | IN-LEDGF confirm inactive

Bioassay records: PubChem, several laboratories
